# Bioassay records from PubChem BioAssay.
# The list is not random: actives were taken first. Their share in the collection is about 5.6%.
# PKM2 act: qHTS Assay for Activators of Human Muscle isoform 2 Pyruvate Kinase. Pyruvate kinase PKM (Homo sapiens), P14618. purified PKM2, Kinase-Glo ATP luminescence, activation; response scale: 0% is enzyme alone, no compound. Potency, µM (highest dose often 57.5 µM), for the others: at the top dose activation, hits mostly activators. 0.34% of 260,000 active. AID 1631, 2009; note: potency is the fitted concentration of half-maximal effect; nearly all actives have a fitted effect of over 55% in size
#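 hPK-M2, >95% pure; 0.1 mM ADP / 0.5 mM PEP final; imidazole pH7.2 buffer w/ 7 mM MgCl2, 50 mM KCl; 1 h RT; Kinase-Glo lum. Intermediate enzyme activity for dual inhibitor/activator qHTS.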
# CtBP-E1A inh: qHTS Assay for Inhibitors of the CtBP/E1A Interaction | AlphaScreen GST-E1A/His-CtBP binding, 1536-well; active compounds read low | activity change, % (concentration not given with the values) | 0.49% of 340,000 active | AID 651724, 2012; in the data active = activity change below about -65%; inconclusive = mostly about -30% to -63%
#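 AlphaScreen with 125 nM GST-E1A and 125 nM His-CtBP (5X stocks) in Tris pH 8.0, 300 mM NaCl, BSA, Tween 20, TCEP. Compounds preincubated 2 h at 37 deg C, then glutathione donor/nickel acceptor beads added for 1 h at 37 deg C in dark.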
# VP16 counter: VP16 counterscreen qHTS for inhibitors of ROR gamma transcriptional activity | Drosophila S2 Gal4-VP16 UAS-luciferase, luminescence, 20 h | Potency, µM (series often up to 53.6 µM), without a hit: at the top dose activity, negative = inhibition, most hits filed as inhibitors | 3.5% of 310,000 active | AID 2546, 2010;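 note: Gal4-VP16 expression switched on by copper sulfate through the metallothionein promoter; potency is the fitted concentration of half-maximal effect; nearly all actives have a fitted effect of over 50% in size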
# Six1-Eya2 inh: qHTS Assay for Inhibitors of the Six1/Eya2 Interaction; AlphaScreen GST-Six1/His-Eya2 binding, biochemical; active compounds read low; Homeobox protein SIX1 (Homo sapiens) + Protein phosphatase EYA2 (Homo sapiens), …; 0.56% of 360,000 active; activity change, % (concentration not given with the values); in the data active = activity change below about -65%; inconclusive = mostly about -30% to -63%
#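 GST-Six1 + His-Eya2 (5X stock: 250/500 nM); Tris pH 8.0, 300 mM NaCl, 0.05% BSA, 0.02% Tween 20; GSH donor/Ni acceptor beads; 1 h 37 °C dark; AlphaScreen readout.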
# RORg inh: qHTS for inhibitors of ROR gamma transcriptional activity | 5.4% of 310,000 active | Drosophila S2 Gal4-RORgamma UAS-luciferase reporter, 20 h | Potency, µM (doses to about 53.6 µM), inactives show at the top dose activity change, negative = inhibition, hits mostly inhibitors | Nuclear receptor ROR-gamma (Mus musculus), P51450; note: potency is the fitted concentration of half-maximal effect; nearly all actives have a fitted effect of over 60% in size
# Target sequence (P51450 whole entry, looked up, the tested form may be a part): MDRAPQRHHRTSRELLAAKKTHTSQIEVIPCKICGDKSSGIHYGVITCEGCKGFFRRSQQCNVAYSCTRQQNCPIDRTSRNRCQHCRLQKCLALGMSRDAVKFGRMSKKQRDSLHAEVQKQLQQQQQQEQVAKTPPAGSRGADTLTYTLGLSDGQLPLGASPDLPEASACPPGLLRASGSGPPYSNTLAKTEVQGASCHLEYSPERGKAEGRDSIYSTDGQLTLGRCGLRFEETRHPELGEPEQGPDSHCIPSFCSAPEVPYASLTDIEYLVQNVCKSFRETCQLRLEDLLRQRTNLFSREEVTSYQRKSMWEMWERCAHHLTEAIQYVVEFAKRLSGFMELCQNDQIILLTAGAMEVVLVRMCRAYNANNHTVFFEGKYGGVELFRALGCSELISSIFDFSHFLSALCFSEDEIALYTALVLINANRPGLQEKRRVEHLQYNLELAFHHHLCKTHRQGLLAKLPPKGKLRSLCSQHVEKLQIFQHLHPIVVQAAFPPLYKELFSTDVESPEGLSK
#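 Read-out: Photinus luciferase luminescence; inhibitors lower reporter signal. Insect Schneider cells with Gal4-ROR gamma fusion under metallothionein promoter, UAS reporter; 700 uM final copper sulfate induction, 20 hr, ambient temperature.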
# The depositor's hits bear a star; ? = inconclusive; . = no result shown; ! = not confirmed by another sample; [ ] = dose if it differs, or a comment. Unless noted, calls come from the whole dose curve; as a rule, active = well fitted curve in the direction sought with a large enough effect; inconclusive = small, poorly fitted or top-dose-only effect, or another doubt; inactive = no such curve, though single readings can be large; an effect the other way counts as inactive or inconclusive. % is set by controls: 0 for no effect and ±100 for the full control effect.
SMILES,PKM2 act,CtBP-E1A inh,VP16 counter,Six1-Eya2 inh,RORg inh
S=c1[nH]nc(COc2ccccc2)n1/N=C/c1ccccc1Br,.,2,?,-25,8.9µM*
CCc1ccc(Nc2n[n+](-c3ccccc3)c(-c3c(Cl)cccc3Cl)s2)cc1,-9%,?,?,?,11µM*
COc1cccc2c1C(=O)c1c(O)c3c(c(O)c1C2=O)C[C@@](O)(C(C)=O)C[C@@H]3O[C@H]1C[C@H](N)[C@H](O)[C@H](C)O1,-1%,-7,6.3µM*!,6,2.5µM*
S=C(NCc1ccc2[nH]c3c(c2c1)CCCC3)Nc1ccccc1,0%,-1,10µM*,?,1.8µM*
Cc1ccc(NC(=S)N2CCC(c3nc4ccccc4s3)CC2)cc1C,-6%,3,11µM*,-19,4.5µM*
CC(/C=N/N1CCN(c2ccccc2)CC1)=C\c1ccccc1,-2%,-1,4%,-3,16%
CC(C)(C)CC(C)(C)c1ccc(O)c(CN2CCN(CCC#N)CC2)c1,2%,-12,-24%,-14,25µM*
CCc1ccc(S(=O)(=O)/N=C2\C=C(NS(=O)(=O)c3ccccc3)C(=O)c3ccccc32)cc1,.,?,-3%,-15,-19%
CCCc1cc(=O)[nH]c2nnc(SCC(=O)Nc3cc(C)on3)n12,.,2,.,5,.
CSc1ccc(/C=N/NC(=O)c2sccc2C)cc1,-21%,0,?,12,8.9µM*
O=C(c1cccs1)N1CCC(c2nc3c(nnn3Cc3c(Cl)cccc3Cl)c(=O)[nH]2)CC1,.,-2,-9%,-22,-1%
Cc1ccc(NC(=O)Nc2cc(C(F)(F)F)c[nH]c2=O)cc1,-2%,-1,-8%,8,9%
C[C@H](NC(=O)c1ccccc1)C(=O)Nc1nc(-c2ccccn2)cs1,7%,-81*,-7%,-84*,-4%
COc1ccc(NC(=O)Oc2cc(C)ccc2C(C)C)cc1,2%,5,-6%,5,22%
CO[C@H]1C[C@@H]2CC[C@@H](C)[C@@](O)(O2)C(=O)C(=O)N2CCCC[C@H]2C(=O)OC([C@H](C)C[C@@H]2CC[C@@H](O)[C@H](OC)C2)CC(=O)[C@H](C)/C=C(\C)[C@@H](O)[C@@H](OC)C(=O)[C@H](C)C[C@H](C)/C=C/C=C/C=C/1C (stereo partly drawn),.,.,-26%,.,-2%
O=C(COC(=O)c1cccc([N+](=O)[O-])c1)Nc1ncc(Br)s1,.,-4,.,-9,.
CC(=O)Nc1sc2c(c1-c1nc3ccccc3s1)CCN(C(C)C)C2,3%,1,11µM*,4,8.9µM*
COc1ccc(CCN2C(=O)C3C4C=CC(C3C2=O)C2C(=O)N(CCc3ccc(OC)c(OC)c3)C(=O)C42)cc1OC (stereo not drawn),12%,3,8.9µM*,1,0%
CCC(CC)c1nnc(NC(=O)c2cc(-c3ccccc3)nc3ccccc23)s1,-2%,9,11µM*,-1,10µM*
O=C(O)c1cccc(NC(=S)N/N=C/c2ccccc2OCc2ccc(Br)cc2)c1,-32%,-4,-6%,-2,13µM*
O=C1C(Cl)=C(N2CCOCC2)C(=O)N1c1cccc(Cl)c1,14µM*,0,?,?,?
O=c1c2ccccc2nc(-c2ccc([N+](=O)[O-])cc2)n1O,-23%,9,4µM*,4,4%
CNc1ccc(C=C2C=Cc3ccccc32)cc1,.,-2,.,?,.
O=C1c2ccccc2C(=O)c2c(O)ccc(O)c21,.,.,-10%,.,-30%
C=C(C)CNC(=S)N1CCN(C(c2ccccc2)c2ccccc2)CC1,-17%,-15,?,8,?
SMILES,PKM2 act,CtBP-E1A inh,VP16 counter,Six1-Eya2 inh,RORg inh
CC(=O)c1sc(NC(=O)C2COc3ccccc3O2)nc1C (stereo not drawn),-6%,-7,10µM*,6,7.1µM*
O=C(COC(=O)CCC(=O)c1ccccc1)Nc1nnc(-c2ccccc2)o1,.,1,.,?,.
Cc1ccccc1NC(=O)c1cccc(C(=O)Nc2ccccc2C)n1,-2%[11.5 µM],0,-1%,3,38%
COc1ccc(CC(=O)NNC(=S)Nc2ccccc2)cc1Br,-4%,2,?,-4,13µM*
CN1C(=O)c2c(sc3c2CCCC3)NC1c1ccccc1O (stereo not drawn),0%,.,?,.,40%
Cc1nc(C(=O)NCC(=O)c2ccc(Cl)cc2)c(C(F)(F)F)o1,4%,12,13%,1,?
O=C(NNC(=S)NC(=O)c1cccs1)c1ccc(NC(=O)c2ccccc2)cc1,-1%,7,6.3µM*,0,4.5µM*
Cc1ccc(NS(=O)(=O)c2c(C)nc3sccn3c2=O)c(C)c1,?,8,5%,2,14%
NN(Cc1ccccc1)C(=S)Nc1ccc(Cl)c(Cl)c1,1%,15,?,8,11µM*
C/C(=N\NC(=O)c1cccnc1)c1cc2ccccc2o1,1%,-6,-14%,-7,-33%
COc1cc(/C=C2/SC(=S)N(CC(=O)Nc3nc4ccccc4s3)C2=O)cc(OC)c1OC,11%,1,-2%,-13,10µM*
Cn1c(=O)c([N+](=O)[O-])c(-n2cnc3ccccc32)c2ccccc21,3%,2,-8%,-1,-24%
COc1ccc(Oc2nc(-c3ccccn3)ncc2OC)cc1,0%,-16,-20%,?,7.1µM*
CCc1nc2c(OCCOc3ccc(F)cc3)cccn2c1N(C)C(=O)CC(C)C,.,1,.,-1,.
Cc1ccc(C)c(NC(=S)c2ccc3ccccc3n2)c1,3%,?,5.6µM*,?,2µM*
O=C(CSC(=S)N1CCCC1)c1ccccc1,-8%,9,?,0,10µM*
Cn1ccnc1C(O)c1cc(C(C)(C)C)c(O)c(C(C)(C)C)c1 (stereo not drawn),?,14,?,-4,10µM*
Cc1ccc(OCCN2CCN(C(=O)CCC(=O)Nc3nnc(C)s3)CC2)cc1,2%,6,-5%,2,?
COc1cc(OC)c(OC)cc1/C=N/N(C)c1ccccc1,-7%,?,4%,-66*,16%
CN(CC(=O)Nc1ccc(Cl)c(C(F)(F)F)c1)C(=O)Cc1ccsc1,.,-2,.,-4,.
Cc1ccc(-c2ccc(/C=N\NC(=O)C3C(=O)NCC3c3ccccc3)o2)cc1Cl (stereo not drawn),10%,-13,20µM*,-17,?
CC1CCN(C2CCN(S(=O)(=O)c3ccc(C(F)(F)F)cc3)CC2)CC1,-2%,4,-1%,3,24%
